About 83,000 compounds went through this panel and 20% of them were active in at least one assay; those are over-represented in the sample as a whole.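 Each cell line was grown in a 96-well plate and treated with one concentration of compound for 48 hours. Values below 10 were considered active.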 Unmarked numbers belong to inactive results. Activity calls are given as the source filed them.
Key:
Assay in all cases: NCI-60 one-dose screen, 48 h (100 = growth as untreated, 0 = no growth, -100 = all killed)
[1] = tested on: DU-145 prostate; conditions: 10 µM
[2] = tested on: K-562 leukemia; conditions: 10 µM
[3] = tested on: MALME-3M melanoma; conditions: 10 µM
[4] = tested on: MDA-MB-231 breast; conditions: 10 µM
[5] = tested on: RXF 393 renal; conditions: 10 µM
[6] = tested on: SF-268 CNS; conditions: 10 µM
[7] = tested on: SF-295 CNS; conditions: 10 µM
[8] = tested on: SF-539 CNS; conditions: 10 µM
[9] = tested on: UACC-257 melanoma; conditions: 10 µM
[10] = tested on: M14 melanoma; conditions: 10 µM
[11] = tested on: HCT-15 colon; conditions: 10 µM
[12] = tested on: HT29 colon; conditions: 10 µM
[13] = tested on: SNB-19 CNS; conditions: 10 µM
[14] = tested on: U251 CNS; conditions: 10 µM
[15] = tested on: UACC-62 melanoma; conditions: 10 µM unless noted
[16] = tested on: LOX IMVI melanoma; conditions: 10 µM
[17] = tested on: SK-MEL-28 melanoma; conditions: 10 µM
[18] = tested on: PC-3 prostate; conditions: 10 µM
[19] = tested on: SK-MEL-5 melanoma; conditions: 10 µM
[20] = tested on: SNB-75 CNS; conditions: 10 µM

SMILES	growth [1] [%]	growth [2] [%]	growth [3] [%]	growth [4] [%]	growth [5] [%]	growth [6] [%]	growth [7]	growth [8] [%]	growth [9] [%]	growth [10] [%]	growth [11] [%]	growth [12] [%]	growth [13] [%]	growth [14] [%]	growth [15] [%]	growth [16] [%]	growth [17] [%]	growth [18] [%]	growth [19] [%]	growth [20] [%]
CN(C)C(C)(C)CC(C)(C)C	99.5	96.5	94.2	101	103	103	104%	94.1	117	105	100	119	105	107	105	100	109	–	–	–
NC(=O)N/N=C\c1ccco1	131	100	114	110	109	112	132%	109	85.1	104	107	103	102	101	103	102	116	104	–	–
CC(=O)N(C)c1ccc([N+](=O)[O-])cc1	122	111	144	102	102	116	107%	106	110	108	102	102	97.5	101	104	–	114	93.5	103	–
CC1(c2ccccc2)NC(=O)NC1=O (configuration not stated)	125	103	113	111	110	106	119%	117	84.5	121	110	110	103	113	100	109	113	98.6	–	–
C#C[C@H]1CCCCCC1O (some centres not stated)	110	101	104	102	103	105	108%	106	107	107	114	107	106	99.7	100	97	122	90.1	98.1	–
C#CCSc1nnnn1-c1ccc(Br)c(C)c1	107	86.3	112	98.4	68.3	99.2	103%	89	83.5	94.8	95.4	89.7	86.4	81.8	65.6	97.4	124	–	88.3	–
COc1nc(N)nc2c1ncn2C1OC(CO)CC1O (configuration not stated)	110	101	100	112	112	108	113%	45.6	111	104	101	–	103	112	100	107	108	99.2	105	89.7
N#CCc1ccc([N+](=O)[O-])cc1	113	114	148	100	113	106	95.3%	101	74	101	105	104	96.6	98.5	92.8	100	106	95.8	101	–
Cc1nc2c(ccc3ccccc32)s1	123	115	110	107	116	116	104%	100	101	98.5	110	–	107	99.3	107	98.4	105	99.7	112	108
CCOc1ccc(I)cc1	105	119	108	102	107	96.4	113%	97.8	104	–	103	106	104	103	95.2	100	107	88.4	118	91.4
CCOC(=O)C1=C(C)NC(=O)NC1c1cccs1 (configuration not stated)	122	103	110	110	99.7	108	112%	103	102	111	103	–	113	109	115	101	106	–	104	103
CC(C)OC(=O)c1cc(NC(=S)OC(C)C)ccc1Cl	83.8	73.7	67.6	72.7	35.8	92	83.5%	89.6	78.9	–	87.8	70.5	92.3	96.6	77.1	93.4	101	83.3	44	109
NC(=S)NN=C1CCCC1	96.8	65.7	85.3	95	107	89.3	95.7%	110	66.9	83.1	77.9	–	105	–	103	88.6	101	–	97.8	99.3
CC(C)C1CCCCC1O (configuration not stated)	113	164	117	99.4	112	99.5	111%	101	101	–	96	106	104	100	102	96.3	116	98.3	103	108
CC1(C)N=C(N)N=C(N)N1c1cccc(Br)c1	53.4	23.2	68.9	77.6	66.8	37.2	-8.36% (active)	16.2	56	–	32.4	28.4	44.9	32.9	30.2	20.2	72.5	38.5	26.7	58.6
CO[C@H]1C[C@@H]2CC[C@@H](C)[C@@](O)(O2)C(=O)C(=O)N2CCCC[C@H]2C(=O)O[C@H]([C@H](C)C[C@@H]2CC[C@@H](O)[C@H](OC)C2)CC(=O)[C@H](C)C=C(C)[C@@H](O)[C@@H](OC)C(=O)[C@H](C)C[C@H](C)/C=C/C=C/C=C1C	32.4	51.5	35.9	75.9	14.1	56.2	23%	30.4	37.3	–	42.7	45.3	46.2	51.8	43.8	51.9	–	44	24.8	13.3
CCC(C#N)(CC)c1ccccc1	109	97.1	121	97.4	115	99.3	113%	113	104	–	90.6	110	99.5	109	89.5	97.9	108	102	98.6	84.6
CCCCCCCCOC(=O)c1ccccn1	102	115	117	95.2	116	97.6	133%	96.9	107	–	97.3	96.2	105	110	99.4	91.7	107	97.4	104	84.4
